{"source": "PubChem BioAssay (Tox21)", "note": "Records with an inconclusive call do not appear. The source made the active and inactive calls. Calls come from the whole dose curve; as a rule, active = well fitted inhibition curve with a large enough effect in the signal ratio in the repeat runs (not every such curve was filed as active); inconclusive = weak or mixed curves, or effect the other way; inactive = no such curve, though single readings can be large or run the other way; the % refers to the signal ratio. % is set by controls: 0 for no effect and ±100 for the full control effect."}
{"biological_target": "Glucocorticoid receptor (Homo sapiens) (UniProt P04150)", "sequence (P04150 whole entry, looked up)": "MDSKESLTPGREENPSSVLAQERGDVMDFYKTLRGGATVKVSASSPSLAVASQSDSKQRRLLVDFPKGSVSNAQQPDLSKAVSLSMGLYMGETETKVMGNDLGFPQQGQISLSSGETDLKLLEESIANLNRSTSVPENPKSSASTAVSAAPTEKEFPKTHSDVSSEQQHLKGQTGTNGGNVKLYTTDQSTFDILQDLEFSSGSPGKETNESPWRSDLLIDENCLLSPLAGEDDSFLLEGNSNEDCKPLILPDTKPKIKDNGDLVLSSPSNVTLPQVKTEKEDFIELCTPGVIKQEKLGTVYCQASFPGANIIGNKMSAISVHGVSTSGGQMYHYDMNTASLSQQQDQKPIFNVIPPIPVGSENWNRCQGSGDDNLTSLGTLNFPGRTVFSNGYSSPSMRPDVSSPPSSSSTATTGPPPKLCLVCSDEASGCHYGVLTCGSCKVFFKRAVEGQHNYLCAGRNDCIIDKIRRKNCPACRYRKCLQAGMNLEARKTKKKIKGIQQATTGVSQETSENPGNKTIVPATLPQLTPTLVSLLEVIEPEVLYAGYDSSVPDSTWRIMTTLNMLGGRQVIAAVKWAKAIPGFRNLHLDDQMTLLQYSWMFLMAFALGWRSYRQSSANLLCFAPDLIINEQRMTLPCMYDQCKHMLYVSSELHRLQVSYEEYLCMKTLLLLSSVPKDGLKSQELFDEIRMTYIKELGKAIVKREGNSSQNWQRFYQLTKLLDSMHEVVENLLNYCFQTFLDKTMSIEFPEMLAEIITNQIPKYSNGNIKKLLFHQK", "test": "qHTS assay to identify small molecule antagonists of the glucocorticoid receptor (GR) signaling pathway (AID 720692)", "details": "GR-bla HeLa, beta-lactamase FRET ratio, dexamethasone-stimulated, 18 h; series mostly up to 58.5 µM; activity change, negative = inhibition: at the top concentration", "excerpt": "U.S. Tox21 Program National Center for Advancing Translational Sciences [NCATS] NIH Chemical Genomics Center [NCGC] U.S. Environmental Protection Agency [EPA] National Institutes of Environmental Health Sciences [NIEHS] National Toxicology Program [NTP] U.S. Food and Drug Administration [FDA] Tox21 Assay Overview: The Glucocorticoid receptor (GR) is one of the members of the nuclear receptor family of ligand-dependent transcription factors. GR plays a critical role in carbohydrate, protein and lipid metabolisms and programmed cell death. CellSensor GR-bla HeLa cell line (Invitrogen) contains a beta-lactamase reporter gene under the control of the glucocorticoid response element stably integrated into HeLa cells, a cervical cancer cell line that expresses glucocorticoid receptor. The activation of the reporter gene under culture conditions can be detected by fluorescence intensity. This cell line has been used to screen the Tox21 10K compound library and to identify the compounds that inhibit the GR signaling.\nTox21 Assay Protocol Summary: The GR-bla HeLa cells were dispensed at 1500 cells/5 ul/well in 1536-well black wall/clear bottom plates using a Multidrop Combi (ThermoFisher Scientific, Waltham, MA) dispenser. After the assay plates were incubated at a 37 C/5% CO2 incubator for 4 hours, 23 nL of compounds dissolved in DMSO, positive controls or DMSO only was transferred to the assay plate by a pintool station (Kalypsys, San Diego, CA), followed by addition of 1 uL of dexamethasone (5 nM, final concentration in the well). The plates were incubated at 37 C for 18 hours. After 1 uL of LiveBLAzerTM B/G FRET substrate was added using a Flying Reagent Dispenser (Aurora Discovery, San Diego, CA), the plates were incubated at room temperature for 2 hours, and fluorescence intensity was measured by an Envision plate reader (PerkinElmer, Shelton, CT)."}
{"smiles": "CC(=O)CCCCn1c(=O)c2c(ncn2C)n(C)c1=O", "activity change, negative = inhibition": "9.01% [at 27 µM] (inactive)"}
{"smiles": "C[Si](C)=O", "activity change, negative = inhibition": "3.35% [at 7.04 µM] (inactive)"}
{"smiles": "CCCCNc1ccc(C(=O)OCCN(C)C)cc1", "activity change, negative = inhibition": "4.13% [at 27 µM] (inactive)"}
{"smiles": "CC(C)(C)c1n[nH]c(=S)n(N)c1=O", "activity change, negative = inhibition": "-0.794% (inactive)"}
{"smiles": "O=C(O)Cc1cn(-c2ccccc2)nc1-c1ccc(Cl)cc1", "activity change, negative = inhibition": "22.5% (inactive)"}
{"smiles": "COc1cc(C(=S)N2CCOCC2)cc(OC)c1OC", "activity change, negative = inhibition": "-3.68% (inactive)"}
{"smiles": "CC(C)CC(=O)O", "activity change, negative = inhibition": "-18.1% (inactive)"}
{"smiles": "CCN1CCc2nc(N)oc2CC1", "activity change, negative = inhibition": "-19.6% (inactive)"}
{"smiles": "CCNC(=O)C1CC(C)CCC1C(C)C", "note": "(stereo not given)", "activity change, negative = inhibition": "18% (inactive)"}
{"smiles": "COC(=O)CCc1ccc(OCC(O)CNC(C)C)cc1", "note": "(stereo not given)", "activity change, negative = inhibition": "1.9% (inactive)"}
{"smiles": "Cc1ccccc1N=O", "activity change, negative = inhibition": "-20.7% [at 78.9 µM] (inactive)"}
{"smiles": "Nc1ccc([N+](=O)[O-])c(N)c1", "activity change, negative = inhibition": "-6.13% (inactive)"}
{"smiles": "C=C(C)C(=O)OCCN(CC)CC", "activity change, negative = inhibition": "-2% (inactive)"}
{"smiles": "CC(=O)N[C@@H](CCC(=O)O)C(=O)O", "activity change, negative = inhibition": "6.18% (inactive)"}
{"smiles": "CC(=C(CCOC(=O)C(C)C)SSC(CCOC(=O)C(C)C)=C(C)N(C=O)Cc1cnc(C)nc1N)N(C=O)Cc1cnc(C)nc1N", "activity change, negative = inhibition": "6.15% (inactive)"}
{"smiles": "CCN(C)C(=O)Oc1cccc([C@H](C)N(C)C)c1", "activity change, negative = inhibition": "-2.2% (inactive)"}
{"smiles": "COc1ccc2c(c1)C(=O)N(CCc1ccc(S(=O)(=O)NC(=O)NC3CCCCC3)cc1)C(=O)C2(C)C", "activity change, negative = inhibition": "-10.4% [at 27 µM] (inactive)"}
{"smiles": "O=C(CS(=O)Cc1ccco1)NC/C=C\\COc1cc(CN2CCCCC2)ccn1", "note": "(stereo not given)", "activity change, negative = inhibition": "11.9% (inactive)"}
{"smiles": "CCc1ccc(C=O)cc1", "activity change, negative = inhibition": "11.2% (inactive)"}
{"smiles": "CCN(CC)CC(=O)Nc1c(C)cccc1C", "activity change, negative = inhibition": "21.6% (inactive)"}
{"smiles": "O=C(O)c1ccc(Cl)cc1Cl", "activity change, negative = inhibition": "1.2% [at 78.9 µM] (inactive)"}
{"smiles": "C[C@H](N)[C@H](O)c1cccc(O)c1", "activity change, negative = inhibition": "5.8% [at 27 µM] (inactive)"}
{"smiles": "CCCN1C[C@H](CSC)C[C@@H]2c3cccc4[nH]cc(c34)C[C@H]21", "activity change, negative = inhibition": "-7.87% (inactive)"}
{"smiles": "CC1=C(C(=O)O)N2C(=O)[C@@H](NC(=O)[C@H](N)c3ccc(O)cc3)[C@H]2SC1", "activity change, negative = inhibition": "0.026% [at 27 µM] (inactive)"}
{"smiles": "COc1ccc(C2CNC(=O)C2)cc1OC1CCCC1", "note": "(stereo not given)", "activity change, negative = inhibition": "-9.41% [at 27 µM] (inactive)"}
{"smiles": "On1nnc2ccccc21", "activity change, negative = inhibition": "-0.791% (inactive)"}
{"smiles": "COc1cc(N)ccc1C", "activity change, negative = inhibition": "-4.92% (inactive)"}
{"smiles": "CCCCOC(=O)c1ccccc1", "activity change, negative = inhibition": "0.935% (inactive)"}
{"smiles": "CN(C)c1ccc(C=O)cc1", "activity change, negative = inhibition": "-0.347% (inactive)"}
{"smiles": "NS(=O)(=O)c1ccc(NC(=O)CCC(=O)O)cc1", "activity change, negative = inhibition": "-17.1% (inactive)"}
{"smiles": "CCCCOCCOC(=O)COc1nc(Cl)c(Cl)cc1Cl", "activity change, negative = inhibition": "2.27% (inactive)"}
{"smiles": "Cc1nc2n(c(=O)c1CCN1CCC(c3noc4cc(F)ccc34)CC1)CCC[C@H]2O", "activity change, negative = inhibition": "-6.78% (inactive)"}
{"smiles": "CCCCN", "activity change, negative = inhibition": "3.83% (inactive)"}
{"smiles": "CCCCCCCC/C=C\\CCCCCCCC(=O)OCCCC", "activity change, negative = inhibition": "-18.5% [at 27 µM] (inactive)"}
{"smiles": "CC(=O)c1sc(C)nc1C", "activity change, negative = inhibition": "12.1% (inactive)"}
{"smiles": "CC(C(=O)O)c1ccc2c(c1)CC(=O)c1ccccc1S2", "note": "(stereo not given)", "activity change, negative = inhibition": "-0.174% (inactive)"}
{"smiles": "CNS(=O)(=O)CCc1ccc2[nH]cc(C3CCN(C)CC3)c2c1", "activity change, negative = inhibition": "-5.63% (inactive)"}
{"smiles": "COc1cc(NS(=O)(=O)c2ccc(N)cc2)nc(OC)n1", "activity change, negative = inhibition": "3.4% [at 27 µM] (inactive)"}
{"smiles": "COc1ccc2c(c1OC)C(=O)O[C@@H]2[C@H]1c2c(cc3c(c2OC)OCO3)CCN1C", "activity change, negative = inhibition": "8.58% (inactive)"}
{"smiles": "CC(=O)/C=C/C1C(C)=CCC(C)C1(C)C", "note": "(stereo not given)", "activity change, negative = inhibition": "-12.9% (inactive)"}
